Results on nine compounds are retold here after PubChem BioAssay (Tox21).

Values without a mark were called inactive. Inconclusive results are not listed. Active and inactive are the calls of the source. Unless noted, calls follow the shape of the full dose curve.

Experiment [1] can be described thus: Nuclear factor erythroid 2-related factor 2/antioxidant responsive element (Nrf2/ARE) small molecule agonists: qHTS cell viability counter screen in human keratinocytes (AID 1919968; active = well fitted curve in the direction sought with a large enough effect in the repeat runs; an effect the other way counts as inactive or inconclusive; also: nearly all actives have a fitted effect of over 55% in size; also: potency is read from the fitted curve at half-maximal effect). The method in brief: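 Cells of the KeratinoSens line were plated at 1,500 per well and left for 5 h before compound transfer from DMSO stocks. After a 23 h incubation (37 C, 5% CO2), CellTiter-Fluor was added. Signal was taken as fluorescence intensity 1 h later.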
For orientation: qHTS replaces the single test concentration by a dilution series.

A short description of experiment [2]: Nuclear factor erythroid 2-related factor 2/antioxidant responsive element (Nrf2/ARE) small molecule agonists: luciferase reporter gene qHTS assay in human keratinocytes (AID 1919969). Also: nearly all actives have a fitted effect of over 35% in size. Also: potency is read from the fitted curve at half-maximal effect. A general note: A reporter such as luciferase makes a cellular process visible.
Experiment [3] addresses Gonadotropin-releasing hormone receptor (Homo sapiens) (UniProt P30968). Nature of the experiment: Human gonadotropin-releasing hormone receptor (GnRHR) small molecule agonists, calcium flux assay in GnRHR-HEK293 cells (AID 1920063). Also: nearly all actives have a fitted effect of over 35% in size. Also: potency is read from the fitted curve at half-maximal effect. The method in brief: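 Compounds dissolved in DMSO are pin-transferred onto dye-loaded GnRHR-HEK293 cells, which were seeded 18 h before at 37 C/5% CO2. Calcium signal is read as fluorescence intensity at 1 s intervals for 3 min.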
In general terms: Calcium assays in cells follow changes in intracellular calcium, usually with a dye or a luminescent sensor.

Experiment [4] deals with KiSS-1 receptor (Homo sapiens) (UniProt Q969F8). Nature of the experiment: Human kisspeptin (KISS1R) small molecule agonists, calcium flux assay in KISS1R-HEK293 cells (AID 1920064; active = well fitted curve in the direction sought with a large enough effect in the repeat runs; an effect the other way counts as inactive or inconclusive). In short, it runs like this:
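Cell line: HEK293, stable human KISS1R. Dye loading 1 h at 37 C after 18 h culture. Read: kinetic fluorescence, 480/540 nm, 3 min at 1 s intervals.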

Experiment [5] can be described thus: p53 small molecule agonists, cell-based qHTS assay with rat liver microsomes (AID 1963578). In short, it runs like this: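 p53RE-bla cells were exposed to compounds together with rat liver microsomes (0.5 mg/mL final) and NADPH (0.5 mg/mL final) for 16 h at 37 C, then read by LiveBLAzer beta-lactamase fluorescence after 2 h at room temperature.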
Experiment [6] can be described thus: p53 small molecule agonists, cell-based qHTS assay with human liver microsomes: qHTS cell viability counter screen (AID 1963579). Also: nearly all actives have a fitted effect of over 45% in size. Also: potency is read from the fitted curve at half-maximal effect. In short, it runs like this: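 p53RE-bla cells (4,000/well) were pre-incubated 5 h at 37 C, then given compounds in DMSO plus human liver microsomes (0.5 mg/mL final) and NADPH (0.5 mg/mL final) for 16 h at 37 C. Viability was read by CellTiter-Glo luminescence.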

A short description of experiment [7]: p53 small molecule agonists, cell-based qHTS assay: qHTS cell viability counter screen (AID 1963581). Also: nearly all actives have a fitted effect of over 45% in size. Also: potency is read from the fitted curve at half-maximal effect. The method in brief:
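ATP content measured by luminescence in HCT-116 p53RE-bla cells treated 16 h at 37 C, same wells as the reporter screen.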

The target in experiment [8] is 5-hydroxytryptamine receptor 2A (Homo sapiens) (UniProt P28223). The experiment in a line: 5-hydroxytryptamine receptor 2A (HTR2A) small molecule antagonists, cell-based qHTS assay (AID 1963586). Also: nearly all actives have a fitted effect of over 45% in size. In short, it runs like this:
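CHO cells stably expressing human HTR2A were plated for 18 h at 37 C, then loaded with calcium dye for 1 h. Compounds were preincubated 5 min at room temperature before DOI (4 nM solution) was added. Kinetic fluorescence was read for 3 min.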

Experiment [9] deals with Muscarinic acetylcholine receptor M1 (Homo sapiens) (UniProt P11229). Nature of the experiment: Cholinergic receptor muscarinic 1 (CHRM1) small molecule antagonists, cell-based qHTS assay (AID 1963588). Also: nearly all actives have a fitted effect of over 40% in size. In short, it runs like this: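 Compounds were tested at 15 concentrations in three independent runs. Dye-loaded CHRM1-CHO cells were exposed 5 min at room temperature before stimulation by acetylcholine added at 50nM. Intracellular calcium was read kinetically on FDSS for 3 min.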
Sequence of Muscarinic acetylcholine receptor M1 (Homo sapiens) (P11229 whole entry, looked up): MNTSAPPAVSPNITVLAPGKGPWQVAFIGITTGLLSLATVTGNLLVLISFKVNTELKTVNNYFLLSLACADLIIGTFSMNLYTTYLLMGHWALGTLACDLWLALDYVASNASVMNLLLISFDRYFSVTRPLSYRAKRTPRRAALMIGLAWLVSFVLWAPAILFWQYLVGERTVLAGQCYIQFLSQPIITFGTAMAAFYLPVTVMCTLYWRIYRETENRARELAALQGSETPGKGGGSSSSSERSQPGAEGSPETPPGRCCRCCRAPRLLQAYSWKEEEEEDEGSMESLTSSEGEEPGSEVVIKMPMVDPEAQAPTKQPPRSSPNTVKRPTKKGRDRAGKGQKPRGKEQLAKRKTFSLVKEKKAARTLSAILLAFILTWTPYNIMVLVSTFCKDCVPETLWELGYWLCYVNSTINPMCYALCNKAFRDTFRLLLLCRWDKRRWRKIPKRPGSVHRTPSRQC

For experiment [10] the target is unchanged. Nature of the experiment: Cholinergic receptor muscarinic 1 (CHRM1) small molecule agonists, cell-based qHTS assay (AID 1963589). Also: nearly all actives have a fitted effect of over 35% in size. The method in brief:
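Homogeneous fluorescence calcium flux, agonist mode. Human M1-expressing CHO cells; compound dosed at 15 concentrations, three independent runs; signal sampled every 1 sec.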

Experiment [11] addresses D(2) dopamine receptor (Homo sapiens) (UniProt P14416). Nature of the experiment: Dopamine D2 receptor (DRD2) small molecule agonists, cell-based qHTS assay (AID 1963594). Also: nearly all actives have a fitted effect of over 35% in size. The method in brief:
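cAMP accumulation in DRD2-HEK293 cells measured by HTRF after 1 h detection; compounds added 10 min before NKH477 (200nM […]) forskolin-analogue stimulation, 30 min at room temperature, with Ro20-1724 present at 0.1 mM final.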

The target is the same in experiment [12]. Nature of the experiment: Dopamine D2 receptor (DRD2) small molecule antagonists, cell-based qHTS assay (AID 1963595; active = well fitted inhibition curve with a large enough effect in the signal ratio in the repeat runs, with a control signal flat; the % refers to the signal ratio). In short, it runs like this: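 Readout: HTRF cAMP, cAMP-d2 competing with cellular cAMP for anti-cAMP cryptate, read after 1 h. Cells: DRD2-HEK293. Conditions: 0.1 mM Ro20-1724, 12 nM quinpirole, 200 nM NKH477, 30 min RT.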
Experiment [13] is described as follows: G protein-coupled receptor (GPCR) small molecule agonists, calcium flux assay: HEK293 wild type cell line counter screen (AID 1920065). The method in brief:
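Tox21 10K compounds, 15 concentrations each in triplicate, pin-transferred in DMSO onto dye-loaded cells; kinetic read at 480/540 nm for 3 min, 1 s intervals.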

Experiment [14] concerns the target 5-hydroxytryptamine receptor 2A (Homo sapiens) (UniProt P28223). The experiment in a line: 5-hydroxytryptamine receptor 2A (HTR2A) small molecule agonists, cell-based qHTS assay (AID 1963587). Also: nearly all actives have a fitted effect of over 30% in size. In short, it runs like this: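 Kinetic calcium-flux fluorescence (2 min, 1 sec intervals) after compound addition in agonist mode. HTR2A-CHO cells were cultured 18 h, then dye-loaded 1 h at 37 C.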

A short description of experiment [15]: cAMP Responsive Elements (CRE) small molecule agonists, cell-based qHTS assay (AID 1963590). In short, it runs like this:
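HEK 293T cells stably bearing CRE-bla were plated at 2,000 cells per well and rested 18 h. Compounds, positive controls or DMSO were added for 3 h at 37 C. LiveBLAzer B/G substrate was then loaded for 2 h at room temperature.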

A short description of experiment [16]: cAMP Responsive Elements (CRE) small molecule antagonists, cell-based qHTS assay (AID 1963591; active = well fitted inhibition curve with a large enough effect in the signal ratio in the repeat runs, not every such curve was filed as active; the % refers to the signal ratio). In short, it runs like this:
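First, CRE-bla HEK293T cells settled 18 h at 37 C. Next, compound and 0.25 uM final NKH477 were applied for 3 h. Last, LiveBLAzer B/G substrate was loaded for 2 h at room temperature.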

Experiment [17] has as its target Beta-2 adrenergic receptor (Homo sapiens) (UniProt P07550). The experiment in a line: Adrenergic beta2 receptor (ADRB2) small molecule antagonists, cell-based qHTS assay (AID 1963592). Also: series mostly up to about 92 µM; nearly all actives have a fitted effect of over 50% in size. The method in brief:
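Assay format: CHO-ADRB2 cells, 18-20hr seeding at 37C/5% CO2, then compound plus 1nM isoproterenol agonist mix for 0.5hr RT. Homogeneous time-resolved fluorescence cAMP detection after 1hr, expressed as 665/615 nm ratio.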

The target is the same in experiment [18]. The experiment in a line: Adrenergic beta2 receptor (ADRB2) small molecule agonists, cell-based qHTS assay (AID 1963593).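 Also: CHO cells stably overexpressing human ADRB2.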 The method in brief:
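CHO cells stably over-expressing ADRB2 were plated overnight at 37C, then dosed with compounds plus a stimulation mix containing 100uM IBMX and 25uM Ro-20-1724 for 0.5hr at room temperature. cAMP was measured by HTRF competition, 1hr.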

A short description of experiment [19]: p53 small molecule agonists, cell-based qHTS assay (AID 1963582; active = well fitted activation curve with a large enough effect in the signal ratio in the repeat runs, not every such curve was filed as active; the % refers to the signal ratio). The method in brief: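 16 h compound exposure (37 C) of p53 response element–bla cells, preceded by 5 h recovery at 37 C/5% CO2; read-out via LiveBLAzer B/G FRET substrate, 2 h RT, fluorescence intensity.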
A short description of experiment [20]: p53 small molecule agonists, cell-based qHTS assay with rat liver microsomes: qHTS cell viability counter screen (AID 1963580). Also: nearly all actives have a fitted effect of over 45% in size. In short, it runs like this: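 Cytotoxicity counter screen: intracellular ATP read by CellTiter-Glo luminescence in the p53 reporter wells. HCT-116 p53RE-bla cells were treated for 16 h at 37 C alongside rat liver microsomes and NADPH, each 0.5 mg/mL final.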

Sequence of Beta-2 adrenergic receptor (Homo sapiens) (P07550 whole entry, looked up): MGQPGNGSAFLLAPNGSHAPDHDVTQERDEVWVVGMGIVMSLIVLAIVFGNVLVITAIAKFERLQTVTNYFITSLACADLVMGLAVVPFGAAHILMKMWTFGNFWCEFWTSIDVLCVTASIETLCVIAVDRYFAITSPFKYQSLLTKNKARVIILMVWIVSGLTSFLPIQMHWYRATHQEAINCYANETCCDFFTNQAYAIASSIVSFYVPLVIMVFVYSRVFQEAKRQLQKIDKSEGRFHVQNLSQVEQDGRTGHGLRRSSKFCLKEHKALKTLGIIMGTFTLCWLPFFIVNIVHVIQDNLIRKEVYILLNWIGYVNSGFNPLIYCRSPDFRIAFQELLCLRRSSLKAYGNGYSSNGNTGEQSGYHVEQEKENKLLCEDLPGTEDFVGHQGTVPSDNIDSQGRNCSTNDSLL
Sequence of 5-hydroxytryptamine receptor 2A (Homo sapiens) (P28223 whole entry, looked up): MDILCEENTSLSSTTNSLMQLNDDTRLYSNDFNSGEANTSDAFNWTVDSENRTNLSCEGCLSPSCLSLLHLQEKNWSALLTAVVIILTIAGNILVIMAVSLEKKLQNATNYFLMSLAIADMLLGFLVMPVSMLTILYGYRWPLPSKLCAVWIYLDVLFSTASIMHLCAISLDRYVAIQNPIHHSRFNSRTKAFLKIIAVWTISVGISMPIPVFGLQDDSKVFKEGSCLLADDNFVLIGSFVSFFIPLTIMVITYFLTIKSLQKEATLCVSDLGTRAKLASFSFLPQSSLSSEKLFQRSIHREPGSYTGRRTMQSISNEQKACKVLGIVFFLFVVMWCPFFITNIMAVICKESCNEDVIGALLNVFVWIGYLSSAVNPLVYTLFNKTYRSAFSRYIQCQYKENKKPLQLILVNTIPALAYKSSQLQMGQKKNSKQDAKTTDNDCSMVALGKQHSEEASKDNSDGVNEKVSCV
Sequence of D(2) dopamine receptor (Homo sapiens) (P14416 whole entry, looked up): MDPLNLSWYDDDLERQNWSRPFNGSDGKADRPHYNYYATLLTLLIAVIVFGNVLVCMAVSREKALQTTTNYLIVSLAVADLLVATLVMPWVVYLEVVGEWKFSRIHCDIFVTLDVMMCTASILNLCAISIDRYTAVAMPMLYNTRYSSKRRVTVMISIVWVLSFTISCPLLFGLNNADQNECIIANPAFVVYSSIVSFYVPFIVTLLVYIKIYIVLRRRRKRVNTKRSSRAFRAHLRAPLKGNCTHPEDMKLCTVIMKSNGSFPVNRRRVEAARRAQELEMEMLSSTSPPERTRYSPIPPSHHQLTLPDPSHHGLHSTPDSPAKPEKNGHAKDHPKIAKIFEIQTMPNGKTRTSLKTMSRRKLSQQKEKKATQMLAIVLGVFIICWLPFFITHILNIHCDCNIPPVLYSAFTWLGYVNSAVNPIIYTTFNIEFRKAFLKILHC
Sequence of KiSS-1 receptor (Homo sapiens) (Q969F8 whole entry, looked up): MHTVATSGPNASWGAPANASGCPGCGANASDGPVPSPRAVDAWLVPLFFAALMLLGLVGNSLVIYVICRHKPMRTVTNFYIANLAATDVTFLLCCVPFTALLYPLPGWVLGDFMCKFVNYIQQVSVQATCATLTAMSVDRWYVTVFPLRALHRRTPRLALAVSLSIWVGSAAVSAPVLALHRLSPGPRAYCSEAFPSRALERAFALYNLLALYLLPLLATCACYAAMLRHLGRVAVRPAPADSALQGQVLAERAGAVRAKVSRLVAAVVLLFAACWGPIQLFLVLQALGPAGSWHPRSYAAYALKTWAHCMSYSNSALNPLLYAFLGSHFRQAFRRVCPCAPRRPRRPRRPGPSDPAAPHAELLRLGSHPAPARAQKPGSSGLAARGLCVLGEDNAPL
Sequence of Gonadotropin-releasing hormone receptor (Homo sapiens) (P30968 whole entry, looked up): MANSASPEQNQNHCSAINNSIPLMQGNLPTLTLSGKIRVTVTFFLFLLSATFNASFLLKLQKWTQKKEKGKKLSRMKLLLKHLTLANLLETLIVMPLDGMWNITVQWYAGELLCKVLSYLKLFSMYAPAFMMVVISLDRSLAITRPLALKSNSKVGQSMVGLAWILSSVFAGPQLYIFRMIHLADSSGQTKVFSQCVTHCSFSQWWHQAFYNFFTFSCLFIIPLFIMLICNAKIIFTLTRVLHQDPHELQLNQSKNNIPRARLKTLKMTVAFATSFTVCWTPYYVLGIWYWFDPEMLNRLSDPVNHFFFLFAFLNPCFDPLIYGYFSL

Turning to `O=[N+]([O-])c1cc(C2CCCCC2)c(O)c([N+](=O)[O-])c1`, the Potency is 19.3 µM (active) in experiment [1]; 13.6 µM (active) in experiment [2]; 38.8 µM (active) in experiment [3]; 20.4 µM (active) in experiment [6]; 20.4 µM (active) in experiment [7]. Further, the Potency result in experiment [4], in experiment [5], in experiment [8], in experiment [9], in [10] and in experiment [11] was “inactive” each time. The Potency result in experiment [12] is “inactive”.
For `O=S(=O)(O)c1cc(O)ccc1O`, the Potency result in experiment [1], in [2], in experiment [3], in [4], in experiment [13] and in [8] was “inactive” in each case. Also, the Potency result in experiment [14], in experiment [9], in [10], in experiment [15], in [16] and in [17] was “inactive” each time. Also, the Potency result in experiment [18], in [11] and in experiment [12] was “inactive” each time.
For the compound `CC(C)NC[C@@H](O)COc1ccc(CC(N)=O)cc1`, the Potency entry in experiment [1], in experiment [2], in [3], in experiment [4], in [13] and in experiment [19] was “inactive” throughout. Moreover, the Potency entry in experiment [15], in experiment [16], in experiment [11] and in [12] was “inactive” in each case.
Turning to `CC/C=C\C/C=C\C/C=C\CCCCCCCC(=O)OCC`, the Potency result in experiment [1], in [3], in experiment [4], in experiment [13], in experiment [20] and in experiment [8] was “inactive” in each case. In addition, the Potency result in experiment [14], in experiment [9], in [10], in [18], in experiment [11] and in experiment [12] was “inactive” in each case. The Potency in [2] is 70.1 µM (active).
In the case of `C[C@@H](O)C(=O)O`, the Potency entry in experiment [1], in experiment [2], in experiment [3], in [4], in [5] and in experiment [6] was “inactive” in each case. For the same compound, the Potency entry in experiment [20], in experiment [7], in experiment [19], in experiment [15], in [16] and in experiment [11] was “inactive” each time. Also, the Potency entry in [12] was “inactive”.
On to `Nc1nc(N)c2nc(CNc3ccc(C(=O)N[C@@H](CCC(=O)O)C(=O)O)cc3)cnc2n1`, for which the Potency entry in experiment [1], in [2], in experiment [3], in experiment [4], in experiment [6] and in [20] was “inactive” in each case. The Potency entry in experiment [15], in [17], in experiment [18], in experiment [11] and in experiment [12] was “inactive” each time.
As to `C=CCOc1ccccc1OCC(O)CNC(C)C` (stereo unspecified), the Potency entry in experiment [1], in experiment [2], in experiment [3], in experiment [4], in [13] and in experiment [14] was “inactive” in each case. Moreover, the Potency result in [9], in experiment [10], in experiment [15], in experiment [16], in [11] and in experiment [12] was “inactive” in each case.
For the compound `COc1c2occc2c(OC)c2c(=O)cc(C)oc12`, the Potency result in [1], in experiment [2], in experiment [3], in experiment [4], in experiment [13] and in [20] was “inactive” each time. In addition, the Potency entry in experiment [8], in experiment [14], in experiment [9], in experiment [10], in [15] and in experiment [17] was “inactive” throughout. Further, the Potency result in [18], in experiment [11] and in experiment [12] was “inactive” throughout.
`c1ccc(Sc2ccccc2)cc1`: the Potency entry in experiment [1], in experiment [3], in experiment [4], in experiment [13], in experiment [7] and in [8] was “inactive” throughout. Besides, the Potency entry in experiment [14], in experiment [9], in experiment [10], in [15], in experiment [16] and in experiment [17] was “inactive” in each case. Also, the Potency entry in experiment [11] and in experiment [12] was “inactive” throughout. Moreover, the Potency in experiment [2] was 68.6 µM (active).
